Screens: PubChem, National Center for Advancing Translational Sciences (NCATS)
POLI inh: inhibitors of human DNA polymerase iota; Q9UNA4; Pol iota fluorescent replication assay, 10 min; Potency, µM (top dose mostly 115 µM), for inactives: at the highest dose activity, negative = inhibition, usual class: inhibitors; 390,000 tested, 1% active
Target sequence (Q9UNA4 whole entry, looked up): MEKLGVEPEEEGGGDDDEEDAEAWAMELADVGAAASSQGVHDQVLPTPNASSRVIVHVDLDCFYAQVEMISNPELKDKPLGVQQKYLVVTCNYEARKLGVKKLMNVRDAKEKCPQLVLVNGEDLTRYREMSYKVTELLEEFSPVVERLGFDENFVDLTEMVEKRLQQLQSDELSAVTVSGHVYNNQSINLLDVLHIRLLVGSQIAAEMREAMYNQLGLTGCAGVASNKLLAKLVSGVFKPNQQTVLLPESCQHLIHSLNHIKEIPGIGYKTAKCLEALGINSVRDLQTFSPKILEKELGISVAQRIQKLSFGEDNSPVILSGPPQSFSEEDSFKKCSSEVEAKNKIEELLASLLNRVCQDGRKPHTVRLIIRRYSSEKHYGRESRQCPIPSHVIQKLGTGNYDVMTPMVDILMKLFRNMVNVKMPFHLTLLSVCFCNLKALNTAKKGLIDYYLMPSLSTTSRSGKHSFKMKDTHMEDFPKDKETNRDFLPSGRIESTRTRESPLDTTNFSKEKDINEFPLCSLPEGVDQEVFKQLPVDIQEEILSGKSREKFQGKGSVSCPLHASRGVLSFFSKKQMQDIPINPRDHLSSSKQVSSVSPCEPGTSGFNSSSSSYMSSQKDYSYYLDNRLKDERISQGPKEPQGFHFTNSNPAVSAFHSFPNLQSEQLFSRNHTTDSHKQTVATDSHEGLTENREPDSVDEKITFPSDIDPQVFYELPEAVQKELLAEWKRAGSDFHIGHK
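Fluorescent replication assay read twice, at 0 min and 10 min after adding 50 nM (final) substrate. Enzyme (10 nM) and compounds were first incubated 15 min at room temperature; enzyme-free buffer wells were negative controls.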
WRN helicase inh: inhibitors of human WRN helicase; WRN helicase unwinding, fluorescent forked duplex, kinetic; Q14191; Potency, µM (top dose mostly 114 µM), for the others: at the highest dose activity change, negative = inhibition, usual class: inhibitors; 360,000 tested, 0.46% active; further: on the % scale 0 is the no-effect control and ±100 the full control effect; nearly all actives have a fitted effect of over 55% in size
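Kinetic fluorescence helicase assay: unwinding of a quenched forked DNA duplex (100 nM final) with 2 mM ATP final raises red fluorescence (525/598 nm). Compounds sat 15 min at room temperature with 20 nM WRN beforehand.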
Pol kappa inh: blocks human DNA polymerase kappa activity. 400,000 tested, 0.53% active. AID 588579. Potency, µM (highest dose often 107 µM), without a hit: at the highest dose activity, negative = inhibition, usual class: inhibitors. purified Pol kappa, fluorescent DNA synthesis assay, 10 min. Q9UBT6; further: on the % scale 0 is the no-effect control and ±100 the full control effect
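Readout: fluorescence, taken kinetically at 0 and 10 min. Conditions: 10 nM Pol kappa, 15 min RT compound preincubation, 50 nM substrate final. Controls: enzyme-free buffer wells.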
FEN1 inh: human FEN1 inhibition | AID 588795 | Potency, µM (doses to about 114 µM), without a hit: at the top dose activity change, negative = inhibition, actives largely listed as inhibitors | 390,000 tested, 0.35% active | Recombinant FEN1 flap cleavage, fluorescence, 15 min; further: on the % scale 0 is the no-effect control and ±100 the full control effect; nearly all actives have a fitted effect of over 65% in size
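Steps: FEN1 (10 nM) dispensed; compound added by pin tool; 15 min at room temperature; substrate added to 50 nM final; reads at 0 min and 15 min; data normalized and fitted (four-parameter Hill).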
POLH inh: blocks human DNA polymerase eta activity | Q9Y253 | recombinant Pol eta, fluorescent DNA replication assay | Potency, µM (titrated, usually from 114 µM), for the others: at the highest dose activity change, negative = inhibition, most hits filed as inhibitors | 390,000 tested, 1.2% active; further: on the % scale 0 is the no-effect control and ±100 the full control effect
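Pol eta (10 nM) was preincubated with compounds for 15 min at room temperature, after which fluorescent replication substrate (50 nM final) was added to start the reaction. Fluorescence was read kinetically at 0 and 10 min.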
Pol beta inh: inhibitors of human DNA polymerase beta. Pol beta primer extension/strand displacement, fluorescence kinetic. Potency, µM (doses to about 114 µM), for inactives: at the top dose activity change, negative = inhibition, usual class: inhibitors. 340,000 tested, 1.3% active; further: on the % scale 0 is the no-effect control and ±100 the full control effect
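10 nM enzyme + cpd, 15 min RT; start with substrate 50 nM final; read 0 min and after 10 min RT. Corrected, normalized data; 4-parameter Hill curve fit.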
* = called active by the depositor; ! = not active in a repeat; [ ] = remark or other dose. This is a sample that favours compounds with a hit; in the whole collection about 2.4% have one here. The call rests on the fitted dose curve; in most records, active means well fitted curve in the direction sought with a large enough effect; inconclusive means small, poorly fitted or top-dose-only effect, or another doubt; inactive means no such curve, though single readings can be large; an effect the other way counts as inactive or inconclusive. Potency means the concentration at half of the fitted maximal effect.

For O=C(/C=C/c1ccco1)NCC(=O)N/N=C/c1ccc([N+](=O)[O-])cc1 the results were POLI inh 40µM*, WRN helicase inh -4%[11.6 µM], Pol kappa inh inconclusive, FEN1 inh inconclusive, POLH inh 45µM* and Pol beta inh inconclusive.
`Cc1nn(CCC(=O)O)c2nc(-c3cccnc3)cc(C(F)(F)F)c12` gave POLI inh -10%, WRN helicase inh -12%, Pol kappa inh 4%, FEN1 inh 4%, POLH inh -9% and Pol beta inh -1%.
Screening CCCCC(C)/C=C(C)/C=C(\C)C(=O)NC1=CC(O)(/C=C/C=C/C=C/C(=O)NC2=C(O)CCC2=O)C2OC2C1=O (stereo not given) returned Pol kappa inh 27µM*.
For N#C/C(=C\c1cccc(O)c1)C(=O)Nc1ccc2c(c1)OCCO2 the results were POLI inh 79µM*, WRN helicase inh inconclusive, Pol kappa inh 0%, FEN1 inh -3%, POLH inh -5% and Pol beta inh -6%.
Screening CN(C)c1ccc(Cc2cc3c(O)ccc(O)c3cc(Cc3ccc(N(C)C)cc3)c2=O)cc1 returned POLI inh 3.2µM*, WRN helicase inh 13µM*, Pol kappa inh 7.9µM*, FEN1 inh 40µM* and POLH inh 2.2µM*.
Cc1cc(C)c(S(=O)(=O)NCCSCc2ccco2)c(C)c1 was read as POLI inh 22µM*, WRN helicase inh -12%[11.6 µM], Pol kappa inh inconclusive, FEN1 inh -23% and POLH inh 20µM*.
CC(=O)c1ccc(NC(=O)c2ccc3nc(-c4ccco4)c(-c4ccco4)nc3c2)cc1 was read as POLI inh 3.2µM*, WRN helicase inh 25µM*, Pol kappa inh 7.9µM*, FEN1 inh 50µM*, POLH inh 2.8µM* and Pol beta inh 2.8µM*.
COc1cc(/C=N/Nc2nc(-c3ccc(S(=O)(=O)N(C)C)cc3)cs2)ccc1O was read as POLI inh 44%, WRN helicase inh -5%, Pol kappa inh 0%, FEN1 inh inconclusive, POLH inh -20% and Pol beta inh -11%.
Screening CCN(CC)CCC(c1ccc2c(c1)OCO2)c1c(OC)cc(OC)c2ccc(=O)oc12 (stereo not given) returned POLI inh -9%, WRN helicase inh 8%, Pol kappa inh 23%, FEN1 inh 0%, POLH inh -10% and Pol beta inh 1%.
Screening O=S(=O)(Nc1nc2ccccc2nc1Nc1cccc(S(=O)(=O)N2CCCCC2)c1)c1ccccc1 returned POLI inh inconclusive, WRN helicase inh -31%[57.1 µM], Pol kappa inh -16%, FEN1 inh 4%, POLH inh 89µM* and Pol beta inh inconclusive.
For Cc1cc(C)c2c(C)c(C(=O)N3CCC(c4nc5ccccc5s4)CC3)oc2c1 the results were POLI inh 3%, Pol kappa inh 4%, FEN1 inh 5%, POLH inh -21% and Pol beta inh 2%.
C#CCOCCOCCOCCNc1nc(N2CCN(C(=O)CCCCCCCCCCNC(=O)[C@@H](CCSC)n3cc(CCO)nn3)CC2)nc(N2CCN(C(=O)CCCCCCCCCCNC(=O)[C@H](CO)n3cc(CCCCCN)nn3)CC2)n1 was read as POLI inh -13%, WRN helicase inh 50µM*, Pol kappa inh 1%, FEN1 inh inconclusive and POLH inh inconclusive.
For CCc1ccc(-c2csc3ncn(CC(=O)NCc4ccco4)c(=O)c23)cc1 the results were POLI inh 19%, WRN helicase inh -12%, Pol kappa inh 2%, FEN1 inh -15%, POLH inh -4% and Pol beta inh -20%.
For S=c1ncc2n[nH]nc2[nH]1 the results were POLI inh -21%, Pol kappa inh 0% and FEN1 inh inconclusive.
Screening CC(=O)CCS(=O)(=O)c1ccc(NC(C)=O)cc1 returned POLI inh 154%, WRN helicase inh -2%, Pol kappa inh 17%, FEN1 inh -11%, POLH inh -12% and Pol beta inh inconclusive.
For COc1ccc(CC(=O)OCC(=O)Nc2ncc(Cl)c(C)c2Cl)cc1 the results were POLI inh inconclusive, WRN helicase inh -24%, Pol kappa inh -38%, FEN1 inh -7% and POLH inh 20µM*.
